# In PubChem BioAssay (Tox21):
# Inconclusive results are not listed. Values without a mark were called inactive. The source made the active and inactive calls. The call rests on the fitted dose curve; in most records, active means well fitted inhibition curve with a large enough effect in the signal ratio in the repeat runs; inconclusive means weak or mixed curves, or effect the other way; inactive means flat fitted curve, though single readings scatter; the % refers to the signal ratio.
# Test: qHTS assay for small molecule disruptors of the mitochondrial membrane potential (AID 720635)
# Conditions: HepG2 mitochondrial membrane potential, Mito-MPS dye ratio; series mostly up to 83.2 µM; ratio activity, negative = MMP loss: at the top concentration
# Description: U.S. Tox21 Program National Center for Advancing Translational Sciences [NCATS] NIH Chemical Genomics Center [NCGC] U.S. Environmental Protection Agency [EPA] National Institutes of Environmental Health Sciences [NIEHS] National Toxicology Program [NTP] U.S. Food and Drug Administration [FDA] Tox21 Assay Overview: Mitochondrial membrane potential (MMP), one of the parameters for mitochondrial function, is generated by mitochondrial electron transport chain that creates an electrochemical gradient by a series of redox reactions. This gradient drives the synthesis of ATP, a crucial molecule for various cellular processes. Measuring MMP in living cells is commonly used to assess the effect of chemicals on mitochondrial function. […] The dye accumulates in the mitochondria of healthy cells as aggregates, with red fluorescence. The mitochondrial potential collapses and the dye can no longer accumulate in the mitochondria and remains in the cytoplasm in monomers, with green fluorescence.
# Tox21 Assay Protocol Summary: 2,000 HepG2 cells in 5 uL/well were dispensed into black, clear-bottom 1536-well plates using a Multidrop Combi (Thermo Scientific) dispenser. The assay plates were incubated overnight at 37C to allow cells to attach to the wells, followed by the transfer of 23 nL compound or DMSO vehicle by a pin tool (Kalypsys). The plates were incubated for 1 hr at 37C and 5% CO2, followed by the addition of 5 uL of 2X Mito-MPS dye (BD Biosciences) into each well using Flying Reagent Dispenser (Aurora Discovery) and then following 30 min incubation at 37C. Fluorescence intensity (490nm excitation and 535nm emission for monomers; and 540nm excitation and 590nm emissions for aggregates) was measured using an Envision plate reader.
# On the % scale 0 is the no-effect control and ±100 the full control effect; potency means the concentration at half of the fitted maximal effect.
Compound,Potency,"ratio activity, negative = MMP loss"
O=C(NCc1cccnc1)Nc1ccc([N+](=O)[O-])cc1,24.3 µM (active),
CC1(C)CCC(Cc2ccc(Cl)cc2)C1(O)Cn1cncn1 (stereo not given),54.5 µM (active),
COc1cc(CC(C)N)cc2c1OCO2 (stereo not given),,17.6% [at 95.3 µM]
C=CCC1([C@H](C)CCC)C(=O)NC(=O)NC1=O,,15.7%
Nc1ccc([N+](=O)[O-])cc1[N+](=O)[O-],29.9 µM (active),
CCC(Br)(CC)C(=O)NC(N)=O,,-7.89%
CC(=O)[C@H]1CC[C@H]2[C@@H]3CC[C@H]4C[C@](C)(O)CC[C@]4(C)[C@H]3CC[C@]12C,,-9.22%
Nc1nc(N)nc(N)n1,,17.3% [at 95.3 µM]
CC(Cl)Cl,,-16.7%
CN(C)c1ccc(N(C)C)cc1,,-18.6%
COC1=CC(=O)O[C@@H](CCc2ccccc2)C1,,-19.5% [at 95.3 µM]
NCC(CC(=O)O)c1ccc(Cl)cc1 (stereo not given),,12.5%
CCCCCCCCCCOC(=O)c1ccccc1C(=O)OCCCCCCCCCC,,18.3%
CCOc1nc(F)cc2nc(S(=O)(=O)Nc3c(Cl)cccc3Cl)nn12,,-27.7%
N#Cc1cc(I)c(O)c(I)c1,3.44 µM (active),
CCOP(=S)(OCC)SCn1nnc2ccccc2c1=O,27.3 µM (active),
C/C(=C\c1ccccc1)[N+](=O)[O-],30.6 µM (active),
CC(C)=CCOc1c2occc2cc2ccc(=O)oc12,,13.6%
CCN(C)N=O,1.9 µM (active),
O=C(Nc1ccccc1)Nc1ccnc(Cl)c1,0.386 µM (active),

Compound,Potency,"ratio activity, negative = MMP loss"
CC(=O)c1cc2c(cc1C)C(C)(C)C(C)CC2(C)C (stereo not given),54.5 µM (active),
O=C=Nc1ccc(Cl)cc1,0.172 µM (active),
Brc1ccc(Oc2ccccc2)cc1,,-6.12%
CCOP(=O)(OCC)Oc1ccc([N+](=O)[O-])cc1,inactive,
C=CC[C@]1(O)CC[C@H]2[C@@H]3CCC4=CC(=O)CCC4=C3C=C[C@@]21C,,-11.9%
Clc1cccc(SC2CCNCC2)n1,,-9.17%
CC(=O)NC1CCSC1=O (stereo not given),inactive,
CCCCCCCCOC(=O)c1ccc(C(=O)OCCCCCCCC)c(C(=O)OCCCCCCCC)c1,,12.8% [at 95.3 µM]
COc1nn(C(=O)NS(=O)(=O)c2ccccc2OC(F)(F)F)c(=O)n1C,,-6.96%
NC(=O)C(Cl)(Cl)Cl,,10.9% [at 95.3 µM]
c1ccc(C2CC2)c(OCC2=NCCN2)c1,,-6.81%
Cl/C=C\Cl,,11.1%
O=[N+]([O-])C(Br)(CO)CO,inactive,
Cn1sc(Cl)cc1=O,inactive,
ClCc1ccccc1,,6.82%
CCCCCCC#N,,14.6%
O=C(C(Cl)(Cl)Cl)C(Cl)(Cl)Cl,,14.4% [at 95.3 µM]
C=CCN1CC[C@]23c4c5ccc(O)c4O[C@H]2C(=O)CC[C@@]3(O)[C@H]1C5,inactive,
CCC(C)(NC(=O)c1cc(Cl)c(C)c(Cl)c1)C(=O)CCl (stereo not given),17.3 µM (active),
c1ccc(CN2CCNCC2)cc1,,8.05% [at 258 µM]
